Laboratory results published in PubChem BioAssay (NCATS).
Records with an inconclusive call do not appear. A call without a number means that no potency is given here. Active and inactive are the calls of the source. Calls come from the whole dose curve; as a rule, active = well fitted inhibition curve with a large enough effect; inconclusive = small, poorly fitted or top-dose-only effect; inactive = no such curve, though single readings can be large or run the other way. Where a SMILES comes first, the peptide text is derived from it. Bridges are numbered along the chain shown (N, C = ends). [ ]: non-standard residue; d: D form. The star is where a group is joined. X1 = CCC(C)C(N)C1=NC(C(=O)*)CS1; dOrn = NCCC[C@@H](N)C(=O)O

Assay: qHTS to identify inhibitors of the type 1 interferon - major histocompatibility complex class I in skeletal muscle: primary screen against the NCATS Mechanism Interrogation Plate v5.0 (MIPE) Libary (AID 1347411); note: nearly all actives have a fitted effect of over 65% in size
Settings: iHSKM cells + IFN-b, HiBiT-tagged MHC-I luminescence, 24 h; series mostly up to 45.8 µM
From the text: Assay Submitter (PI): Travis B. Kinder Ph.D. & James Inglese Ph.D.
Assay Development and Screening Technology Laboratory (ADST)
National Center for Advancing Translational Sciences (NCATS), Rockville, MD
National Institute of Health (NIH), Bethesda, Maryland
Idiopathic inflammatory myopathies, collectively referred to as myositis, are a group of rare autoimmune diseases characterized by skeletal muscle inflammation, weakness, and usually accompanied by systemic pathologies of the skin, lungs, or vasculature. Current immunosuppressive therapies and glucocorticoids are often not curative and are accompanied by harsh side effects, especially in children with juvenile myositis. We initiated a drug repurposing and development program to identify more targeted, less toxic therapeutics to treat myositis. Although its cause is not known, muscle from a subset of patients have an abundance of the inflammatory type 1 interferon (IFN) and a down-stream product major histocompatibility complex class I (MHC class I), which are both thought to contribute to damage and weakness. We conducted quantitative high throughput screening on 6,576 compounds (4,679 unique) through a series of cell-based assays to identify those that inhibit the IFN-stimulated expression of MHC class I in muscle precursor cells (myoblasts). The compound identification and evaluation strategy utilized a primary screen with reporter-tagged MHC class I in genome-engineered myoblasts, ATP content counter screen for viability, HLA-ABC immunofluorescence secondary screen, and HLA-B RT-qPCR tertiary screen.
The primary screen utilized CRISPR/Cas9 genome-engineering of immortalized human myoblasts, C25cl48, where a pro-luminescent reporter HiBit was fused to the C-terminus of endogenous MHC class I allele HLA-B*08:01 (HLA-B HiBit myoblasts). HiBit is an 11 amino acid fragment of NanoLuc luminescent reporter (Promega Corporation), and when complexed to the larger LgBit fragment, the reconstituted enzyme produces light in the presence of furimazine substrate (Schwinn et al., 2018). Briefly, HLA-B HiBit myoblasts were plated into 1536-well plates, treated with 4.0 ng/ml human IFN-beta and 2,480 compounds from the NCATS Mechanism Interrogation Plate v5.0 (MIPE5.0) in an 11-point, 1:3 titration with a high final concentration of 46 uM. After 24 hrs of treatment, cells were assayed by Nano-Glo HiBiT Lytic Detection System (Promega) and luminescence measured by a ViewLux 1430 Ultra HTS (Perkin Elmer).
Schwinn MK, Machleidt T, Zimmerman K, Eggers CT, Dixon AS, Hurst R, Hall MP, Encell LP, Binkowski BF, Wood K V. 2018. CRISPR-Mediated Tagging of Endogenous Proteins with a Luminescent Peptide. ACS Chem Biol 13:467-474. doi:10.1021/acschembio.7b00549
PROTOCOL TABLE (as described by Inglese et al., 2007)
SEQUENCE No. (e.g., 1, 2, 3, etc.); […] (e.g., Cells, Incubation, Reagent, etc.); VALUE; DESCRIPTION
1a; Cells; 5 uL; Use a Multidrop Combi (Thermo Scientific) to seed 300 cells/well into 24 Greiner 1536 well white/solid bottom, high base, TC plates in 5 ul/well of iHSKM growth medium (GM) without dexamethasone into columns 1+2. Add metal lids with gas-exchange holes
1b; Cells; 5 uL; Use a Multidrop Combi (Thermo Scientific) to seed 300 cells/well into 24 Greiner 1536 well white/solid bottom, high base, TC plates in 5 ul/well of iHSKM GM without dexamethasone + 4 ng/ml IFN-b into columns 3 - 48. Add metal lids with gas-exchange holes
2; Incubate; 1 hr; Incubate at 37 C, 5% CO2, 95% RH
3; Compounds; 23 nl; Use Pin Tool (Wako) to transfer DMSO control, ruxolitinib IFN-b inhibitor control [High Concentration = 80 uM final, 16-pt, 1:2 in duplicate], and library compounds in DMSO
4; Incubate; 24 hrs; Incubate at 37 C, 5% CO2, 95% RH
5; Dispense; 2.5 ul; Use BioRAPTR FRD (Beckman Coulter) to add HiBit lytic reagent
6; Incubate; 10 min; Incubate in the dark at ambient temperature for lysis
7; Detector; 5 sec; Measure luminescence with ViewLux 1430 Ultra HTS (Perkin Elmer). […]
Potency is the fitted concentration of half-maximal effect.

Structure (SMILES)	Potency
OCc1ccccc1O[C@@H]1O[C@H](CO)[C@@H](O)[C@H](O)[C@H]1O	inactive
CN1C(=O)N[C@@H](Cc2c[nH]c3c(Cl)cccc23)C1=O	inactive
Cc1c(-c2ccnn2C)cc(C(=O)NCc2ccc(S(C)(=O)=O)cn2)c(=O)n1-c1cccc(C(F)(F)F)c1	inactive
O=C(NCC(=O)N1CC[C@H](NC2CCC(O)(c3ccc(-c4ncccn4)cn3)CC2)C1)c1cccc(C(F)(F)F)c1 (stereo not given in full)	inactive
CCCCC(=O)OCC(=O)[C@]1(O)Cc2c(O)c3c(c(O)c2[C@@H](O[C@H]2C[C@H](NC(=O)C(F)(F)F)[C@H](O)[C@H](C)O2)C1)C(=O)c1c(OC)cccc1C3=O	10.4 µM (active)
O=C(O)c1cnn(-c2nc3cc(OC(F)(F)F)c(Cl)cc3[nH]2)c1	inactive
CN(NC(=O)CC(=O)NN(C)C(=S)c1ccccc1)C(=S)c1ccccc1	inactive
N#Cc1ccnc(N2C(=O)CC[C@H]2C(=O)N(c2cncc(F)c2)[C@H](C(=O)NC2CC(F)(F)C2)c2ccccc2Cl)c1	inactive
Cc1nnc(C(C)C)n1C1CC2CCC(C1)N2CC[C@H](NC(=O)C1CCC(F)(F)CC1)c1ccccc1 (stereo not given in full)	inactive
O=C(O)c1ccc(CCCc2ccc(OCCc3ccc(F)cc3)cc2)o1	inactive
C[C@H]1CN(C[C@H](Cc2ccccc2)C(=O)NCC(=O)O)CC[C@@]1(C)c1cccc(O)c1	inactive
CN(C)C/C=C/C(=O)Nc1ccc(C(=O)Nc2cccc(Nc3ncc(Cl)c(-c4c[nH]c5ccccc45)n3)c2)cc1	0.294 µM (active)
Cc1cc(Nc2ncc(Cl)c(Nc3ccccc3S(=O)(=O)C(C)C)n2)c(OC(C)C)cc1C1CCNCC1	20.8 µM (active)
CO[C@@H]1COCC[C@@H]1N[C@@H]1CC[C@@](C(=O)N2CCc3ncc(C(F)(F)F)cc3C2)(C(C)C)C1	inactive
C[C@H](CCC(=O)O)[C@H]1CC[C@H]2[C@@H]3[C@H](O)C[C@@H]4C[C@H](O)CC[C@]4(C)[C@H]3CC[C@]12C	inactive
C[C@H]1[C@H](C)CC[C@]2(C(=O)O)CC[C@]3(C)C(=CC[C@@H]4[C@@]5(C)C[C@@H](O)[C@H](O)[C@@](C)(CO)[C@@H]5CC[C@]43C)[C@H]12	inactive
C=C1CC[C@@H]2[C@](C)(CO)[C@H](O)CC[C@@]2(C)[C@@H]1C/C=C1/C(=O)OC[C@H]1O	11.7 µM (active)
OC[C@H]1O[C@@H](n2cnc3c2NC=NC[C@H]3O)C[C@@H]1O	inactive
CON(C)C(=O)N1N=C(c2cc(F)ccc2F)S[C@@]1(CCCN)c1ccccc1	inactive
CC(=O)c1cnc2ccc(-c3cc(Cl)c(O)c(Cl)c3)nc2c1NC1CCC(CN(C)C)CC1 (stereo not given)	0.151 µM (active)

Structure (SMILES)	Potency
Cc1nn(C)c(COc2ccc(N3CCN(S(=O)(=O)N(C)C)CC3)cc2)c1-c1cccc2c(CCCOc3cccc4ccccc34)c(C(=O)O)n(CCN3CCOCC3)c12	inactive
Nc1ccn([C@@H]2C(F)=C(CO)[C@@H](O)[C@H]2O)c(=O)n1	inactive
CCS(=O)(=O)N1CCC([C@@H](C)n2c(C)c(C(=O)NCc3c(OC)cc(C)[nH]c3=O)c3ccccc32)CC1	inactive
CCOC(=O)c1ccnc(CNCC(=O)N(CC)CCN(C)C)c1	inactive
O=C(O)C[C@H](O)C[C@H](O)/C=C/c1c(C2CC2)nc2ccccc2c1-c1ccc(F)cc1	inactive
CC1(C)O[C@@H]2C[C@H]3[C@@H]4CCC5=CC(=O)C=C[C@]5(C)[C@H]4[C@@H](O)C[C@]3(C)[C@]2(C(=O)CO)O1	inactive
CC(C)(O)CNc1nc(Nc2ccnc(C(F)(F)F)c2)nc(-c2cccc(C(F)(F)F)n2)n1	inactive
O=C(C1CC1)N1CC[C@@H](Cc2n[nH]c(=O)n2-c2ccc(-c3ccc4occc4c3)cc2)C1	inactive
O=c1ccn([C@@H]2O[C@H](CO)[C@@H](O)[C@H]2O)c(=O)[nH]1	inactive
O=C(NC[C@H](O)CN1CCc2ccccc2C1)c1cc(NC2COC2)ncn1	inactive
CCC(C)C(N)C1=NC(C(=O)N[C@@H](CC(C)C)C(=O)N[C@H](CCC(=O)O)C(=O)N[C@H](C(=O)N[C@H]2CCCCNC(=O)[C@H](CC(N)=O)NC(=O)[C@@H](CC(=O)O)NC(=O)[C@H](Cc3cnc[nH]3)NC(=O)[C@@H](Cc3ccccc3)NC(=O)[C@H]([C@@H](C)CC)NC(=O)[C@@H](CCCN)NC2=O)[C@@H](C)CC)CS1 (stereo not given in full) (X1-L[dE]IK[dOrn]I[dF]H[dD]N; lactam 4-C)	inactive
OC[C@H]1O[C@@H](Oc2cc(O)cc(/C=C/c3ccc(O)cc3)c2)[C@H](O)[C@@H](O)[C@@H]1O	inactive
CCN(c1cc(C#CCN2CCOCC2)cc(C(=O)NCc2c(C)cc(C)[nH]c2=O)c1C)C1CCC(N(C)CCOC)CC1 (stereo not given)	inactive
CC1=C(/C=C/C(C)=C/C=C/C(C)=C/C=C/C=C(C)/C=C/C=C(C)/C=C/C2=C(C)CCCC2(C)C)C(C)(C)CCC1	inactive
CC(C)N(C[C@H]1O[C@@H](n2cnc3c(N)ncnc32)[C@H](O)[C@@H]1O)C1CC(CCc2nc3ccc(C(C)(C)C)cc3[nH]2)C1 (stereo not given in full)	inactive
NC1CCC(N[C@@H]2C[C@H]2c2ccccc2)CC1 (stereo not given in full)	inactive
Cc1nnc(C(C)C)n1C1CC2CCC(C1)N2CCC(NC(=O)C1CCC(F)(F)CC1)c1ccccc1 (stereo not given)	inactive
Cc1cc(C)cc(NC(=O)Cc2ccc(OC(C)(C)C(=O)O)cc2)c1	inactive
CCNC(=O)CCC/C=C\C[C@@H]1[C@@H](/C=C/C(O)CCc2ccccc2)[C@@H](O)C[C@@H]1O (stereo not given in full)	inactive
COc1ncc(-c2ccc3c(Nc4cc(Oc5cc(F)cc(F)c5)cc(C(=O)O)c4)c(S(=O)(=O)NC4CC4)cnc3c2)c(OC)n1	inactive
